hERG WT inh = blocks the wildtype human KCNH2 potassium channel; Q12809; U2OS, BacMam KCNH2, thallium flux FluxOr; hits give low values; activity change, % at 1.84 µM; 340,000 tested, 0.37% active; AID 720551;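 active = maximum activity change below -70%; inconclusive = maximum activity change between -70% and -50%; inactive = maximum activity change above -50%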; note: % is set by controls: 0 for no effect and ±100 for the full control effect
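U2OS cells transduced with wild-type KCNH2 virus are loaded with FluxOr dye for 45 min, and thallium flux is measured in kinetic reads before and after stimulation buffer. Rate constants are normalized to DMSO controls.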
12-LOX inh = inhibitors of human 12S-lipoxygenase ALOX12; P18054; 580,000 tested, 1.1% active; purified 12hLO, xylenol orange hydroperoxide absorbance; AID 1671190; Potency, µM (highest dose often 108 µM), for the others: top-dose activity change, negative = inhibition, actives largely listed as inhibitors; note: potency is the fitted concentration of half-maximal effect; % is set by controls: 0 for no effect and ±100 for the full control effect
Target sequence (P18054 whole entry, looked up): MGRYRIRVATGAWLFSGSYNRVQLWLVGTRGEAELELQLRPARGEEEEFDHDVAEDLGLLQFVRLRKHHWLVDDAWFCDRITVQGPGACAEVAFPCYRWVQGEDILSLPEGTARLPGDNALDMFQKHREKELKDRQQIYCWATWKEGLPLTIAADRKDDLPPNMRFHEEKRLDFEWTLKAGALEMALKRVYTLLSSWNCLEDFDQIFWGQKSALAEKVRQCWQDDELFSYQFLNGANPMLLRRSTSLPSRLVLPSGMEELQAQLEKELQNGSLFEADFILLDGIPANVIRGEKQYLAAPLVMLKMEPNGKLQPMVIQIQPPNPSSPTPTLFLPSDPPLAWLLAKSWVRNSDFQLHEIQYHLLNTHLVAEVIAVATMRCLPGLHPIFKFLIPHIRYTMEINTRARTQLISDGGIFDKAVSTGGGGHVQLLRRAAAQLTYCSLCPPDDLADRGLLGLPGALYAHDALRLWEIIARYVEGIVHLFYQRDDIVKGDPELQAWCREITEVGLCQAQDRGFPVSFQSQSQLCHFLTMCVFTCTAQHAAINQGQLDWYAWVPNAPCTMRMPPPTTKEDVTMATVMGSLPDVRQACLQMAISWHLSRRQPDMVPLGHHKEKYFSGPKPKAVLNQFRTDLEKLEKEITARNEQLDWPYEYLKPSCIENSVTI
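Hydroperoxide product was detected by ferrous iron/xylenol orange as the 573 to 405 nm absorbance ratio. Arachidonic acid at 40 uM (final) was turned over for 30 min at room temperature by 150 nM human 12hLO, pH 7.0 Hepes buffer, after 15 min compound preincubation.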
A-T KAP1 phos = candidate therapy for ataxia-telangiectasia; AID 485349; F2112 A-T fibroblasts, KAP-1 phosphorylation AlphaLISA; neocarzinostatin DNA damage 30 min before lysis; Potency, µM (series often up to 57.5 µM), without a hit: at the highest dose activation, actives largely listed as activators; 320,000 tested, 0.19% active; note: potency is the fitted concentration of half-maximal effect; % of control where 0% means no effect; nearly all actives have a fitted effect of over 45% in size
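ATM-like activity read as KAP-1 phosphorylation via AlphaLISA donor/acceptor antibody pairs after lysis and 6 hr at 25C. Cells were ATM-null patient fibroblasts (F2112, hTERT), dosed 60 min, then exposed to the DSB inducer NCS for 30 min.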
KCNH2 3.1 inh = blocks the human KCNH2 3.1 channel isoform; U2OS KCNH2 3.1, thallium flux FluxOr; hits give low values; activity change, % (tested at about 1.8 µM); 340,000 tested, 0.95% active; AID 720553;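 active = maximum activity change below -70%; inconclusive = maximum activity change from -70% to -50%; inactive = maximum activity change above -50%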;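 note: thallium influx rate constant from kinetic fluorescence after stimulation buffer; % is set by controls: 0 for no effect and ±100 for the full control effect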
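Normalized rate constant (relative to positive and negative DMSO controls) derived from a 2 min kinetic fluorescence read after stimulation; U2OS cells expressing the 3.1 isoform via virus at 1.77 x 10^8 /mL.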
An asterisk follows results filed as active; ? = inconclusive; / = no result shown; [ ] = dose if it differs, or a comment. This is a sample that favours compounds with a hit; in the whole collection about 1.8% have one here. Unless noted, calls come from the whole dose curve; as a rule, active = well fitted curve in the direction sought with a large enough effect; inconclusive = small, poorly fitted or top-dose-only effect, or another doubt; inactive = no such curve, though single readings can be large; an effect the other way counts as inactive or inconclusive.

SMILES | hERG WT inh | 12-LOX inh | A-T KAP1 phos | KCNH2 3.1 inh
CCCCN(CCCC)C(=O)c1ccc(N)cc1 | / | 16µM* | / | /
O=S(=O)(c1ccc(F)cc1)N1CCCC(Cc2noc(-c3cccnc3)n2)C1 (centres undefined) | / | 6% | / | /
CCS(=O)(=O)C1=NN2C(=N)/C(=C\c3ccc(OC(=O)c4ccco4)c(Br)c3)C(=O)N=C2S1 | / | / | -4% | /
C(=N\n1cnnc1)/c1cccs1 | 12 | -5% | 1% | -86*
CSc1ccc(/C=N/Nc2ccc(Cl)c(Cl)c2)cc1 | / | 2µM* | / | /
O=C(Oc1ccc(OC(=O)C2CCCCC2)c(Cl)c1)C1CCCCC1 | / | 12% | / | /
CCc1ccc(S(=O)(=O)/N=C2\C=C(NS(=O)(=O)c3ccccc3)C(=O)c3ccccc32)cc1 | 4 | ? | -4% | 1
CC(C)n1c2ccccc2c2nc3ccccc3nc21 | 6 | -3% | 35µM* | -8
N/C(COc1ccccc1Cl)=N\O | / | 40% | / | /
O=[N+]([O-])c1cccc(N=Nc2ccc(O)cc2O)c1 | -4 | 20µM* | / | 6
Oc1ccc(/C=N/N(Cc2ccccc2)c2ccccc2)c(O)c1O | -2 | 40µM* | -1% | 17
CCCn1ncc(CNC2CC(=O)N(Cc3ccccc3C(F)(F)F)C2)c1C (centres undefined) | / | 33% | / | /
Cc1ccc(Br)cc1S(=O)(=O)Nc1ccc2cn[nH]c2c1 | / | 1% | / | /
COc1ccc(CC(=O)N2CCCN(c3cc(-c4ccc(F)cc4)[nH]n3)CC2)cc1 | / | 46% | / | /
O=C(c1ccco1)N1CCN(S(=O)(=O)c2ccc(S(=O)(=O)NC3CC3)cc2)CC1 | 11 | -5% | 2% | -83*
COc1cccc(C2c3[nH]c4ccccc4c3C[C@H]3C(=O)N(CCCOC(C)C)CC(=O)N23)c1 (some centres undefined) | 4 | 49% | -3% | -156*
CCCn1c(=S)[nH]c2sc3c(c2c1=O)CCCC3 | -85* | -13% | -5% | -22
COCc1nncn1C1CCN(C(=O)Cc2ccccc2Cl)CC1 | / | 10% | / | /
O=C(Nc1ccc(N2CCN(C(=O)c3ccccc3)CC2)c(Cl)c1)c1ccc(Br)o1 | -12 | -17% | 0% | -102*
Cc1ccc(Nc2nc(N)c([N+](=O)[O-])c(N3CCC(C)CC3)n2)cc1C | -13 | -25% | 32µM* | 6
COc1ccc(-c2noc(-c3ncn4c3COC(c3ccc(F)cc3)C4)n2)c(OC)c1 (centres undefined) | / | 16% | / | /
COc1cccc(-c2nnc(NC(C)=O)o2)c1 | 1 | 0% | 8% | 15
NC(=S)Nc1ccc(Cl)c(Cl)c1 | -1 | ? | 10% | -2
O=C(NC1C(=O)NNC1c1ccccc1)c1ccccc1 (centres undefined) | -1 | ? | 3% | 2
CC(C)CN(CC(C)C)C(=O)c1cc2c(=O)n3ccccc3nc2s1 | -5 | 0% | 13µM* | -7
SMILES | hERG WT inh | 12-LOX inh | A-T KAP1 phos | KCNH2 3.1 inh
Cc1cccc(/C=N/Nc2ccc(Cl)c(Cl)c2)c1 | / | 5.6µM* | / | /
CCCCCCn1c(-c2cccs2)n[nH]c1=S | -10 | 28µM* | -1% | -1
Oc1ccc(/C=N/NC(=S)NCc2ccco2)cc1 | 11 | -19% | -2% | /
CCNC(=O)NC(=O)C(C)OC(=O)c1cc(C)nc2ccccc12 (centres undefined) | / | 13% | / | /
COc1ccc(OCCn2cc(/C=N/NC(=O)c3ccncc3)c3ccccc32)cc1 | 2 | -22% | 2% | 0
Cc1ccc(-c2nc(CS(=O)(=O)CC(=O)NCCN3CCOCC3)c(C)o2)cc1 | -187* | 2% | 8% | 9
C=CCNC(=O)c1cc(-c2ccc3ccccc3n2)nc2ccccc12 | / | -52% | / | /
COc1ccccc1C1CCN(Cc2ccccc2)CC1 | 19 | -2% | -9% | 0
